The test addresses Solute carrier family 2, facilitated glucose transporter member 1 (Homo sapiens) (UniProt P11166). Put plainly: ST_JUDE_LEISH: Cytotoxicity at 2uM final concentration against transgenic Leishmania Mexicana promastigotes LmGLUT1 that are glucose transport deficient and complemented with the human glucose transporter GLUT1. Activity is measured by DNA content using SYBR green in vitro. The class given is functional.
Chain of Solute carrier family 2, facilitated glucose transporter member 1 (Homo sapiens) (P11166 whole entry): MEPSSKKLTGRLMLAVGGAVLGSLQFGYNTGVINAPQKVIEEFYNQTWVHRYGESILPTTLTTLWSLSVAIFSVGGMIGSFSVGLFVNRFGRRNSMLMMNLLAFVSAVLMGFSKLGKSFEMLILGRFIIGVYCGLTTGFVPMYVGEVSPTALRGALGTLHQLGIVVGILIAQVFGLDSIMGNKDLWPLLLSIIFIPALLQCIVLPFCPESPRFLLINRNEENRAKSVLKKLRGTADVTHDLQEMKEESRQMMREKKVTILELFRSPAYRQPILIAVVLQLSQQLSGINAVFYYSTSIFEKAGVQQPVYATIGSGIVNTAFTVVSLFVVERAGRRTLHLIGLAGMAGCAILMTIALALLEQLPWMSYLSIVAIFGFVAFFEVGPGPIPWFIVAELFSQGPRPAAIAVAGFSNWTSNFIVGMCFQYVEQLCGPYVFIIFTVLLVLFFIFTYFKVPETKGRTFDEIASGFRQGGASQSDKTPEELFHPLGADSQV
Broadly, the inhibition is the change of the read-out against control, counted positive when it falls. `N#Cc1cccc(NC(=O)c2cccc(S(=O)(=O)NC3CCN(CC4CCCCC4)C3)c2)c1` (stereo not given): the inhibition was found to be 0.54%.

Regarding `CCCCCCNC(=O)C1Cc2c([nH]c3ccc(C)cc23)C2(CCN(CCc3ccccc3)CC2)N1` (stereo not given), the inhibition worked out at 0.36%.

In the case of `Clc1cccc(Nc2ccc3c(N4CCCCC4)ncnc3n2)c1`, the inhibition is 12%.

Consider `COc1ccc2nccc([C@@H](O)CN3CCC(NC(=O)C(c4ccsc4)N4CCN(c5ccccc5OC)CC4)CC3)c2c1` (stereo not given in full), for which the inhibition came out at 1.93%.

For `O=c1cc(NC[C@H]2CCC[C@@H]2NC2CCCc3c2[nH]c2ccccc32)[nH]c2ccccc12` (stereo not given in full), the inhibition amounted to 0.74%.

Consider `CCc1ccc2nc(-c3ccc(F)cc3)nc(SCC(=O)Nc3sc(C)c(C)c3C#N)c2c1`, for which the inhibition is 5.67%.

Turning to `C[C@H](Nc1c(Nc2ccc3[nH]ccc3c2)c(=O)c1=O)C1CCCCC1`, the inhibition was -1.55%.

For `Nc1nc(O)c2cc(CN(C=O)c3ccc(C(=O)N[C@@H](CCC(=O)O)C(=O)O)cc3)ccc2n1`, the inhibition was found to be 6.36%.

As to `CN1CCC[C@H]1COc1ccc(CN2CC[C@H](NC(=O)c3ccc(Cl)c(Cl)c3)C2)c2ccccc12`, the inhibition was determined as 9.64%.

In the case of `O=C(NC1CCN(Cc2ccccc2)CC1)c1ccc(-c2nc3cc(Cl)c(Cl)cc3[nH]2)s1`, the inhibition turned out to be 0.03%.

For the compound `O=C(c1cc(C(=O)Nc2ccccc2)c(=O)n(-c2ccccc2)c1)c1cc(Cl)ccc1O`, the inhibition is 3.8%.

Regarding `Cc1sc(CNCCCNc2cc(=O)c3ccccc3[nH]2)cc1Br`, the inhibition is 0.99%.

As to `O=c1cc(NCCCNCc2ccc(Cl)c(Cl)c2)[nH]c2cc(F)cc(F)c12`, the inhibition was found to be 3.21%.

Consider `CCCCCCN1CCC(NCc2ccc(C(F)(F)F)cc2)CC1`, for which the inhibition stood at 2.05%.

For the compound `COc1ccc(Nc2ncc3c(-c4cccc(NC(=O)c5ccc(N)cc5)c4)c[nH]c3n2)cc1OC`, the inhibition amounted to 9.74%.

Consider `CCOC(=O)c1c(C)n(-c2ccccc2)c2ccc(OC(=O)c3ccc(S(=O)(=O)N(CC)CC)cc3)cc12`, for which the inhibition is 4.6%.

As to `CC(C)Nc1ccc(Nc2ccnc3cc4ccccc4cc23)cc1`, the inhibition turned out to be 1.19%.

`COc1cc2nc(NCCc3ccccc3)nc(N(C)Cc3ccccc3)c2cc1OC`: the inhibition was 5.11%.

Consider `Cc1nc(C)n(CC(=O)Nc2cccc(-c3cccc(-c4nc5cc(C(F)(F)F)ccc5[nH]4)c3)c2)n1`, for which the inhibition came out at 10.2%.

Turning to `O=C(Nc1cccc(CN2CCCN(Cc3cccc(Cl)c3)CC2)c1)c1ccc(Br)cc1`, the inhibition is 7.66%.

For `Clc1ccc2c(NCCNc3ccnc4cc(Cl)ccc34)ccnc2c1`, the inhibition was -0.52%.

With `CCOc1c(Br)cc(Cl)cc1CNCCCNc1nc2ccccc2[nH]1`, the inhibition worked out at 1.77%.

Turning to `CCC[C@@H]([C@@H](CC1CCCCC1)C(=O)N[C@H](C(=O)Nc1nccs1)C(C)(C)SCCNC(=O)OCC)N(O)C=O`, the inhibition came to 3.35%.

Turning to `CN(C)CCOc1ccc(/C(=C(/CCCn2ccnc2)c2ccccc2)c2ccc(O)cc2)cc1`, the inhibition is 4.25%.

As for `Cc1cc(-c2ccnc(Nc3cccc(C#N)c3)n2)cc(C)c1O`, the inhibition turned out to be 13.8%.

As to `COc1ccc(S(=O)(=O)NCCCC2CCN(CCCCCNC(=O)C=Cc3ccc(Cl)c(Cl)c3)CC2)cc1`, the inhibition is 0.69%.

As to `COc1cc2c(cc1OC)CN(CCc1ccc(NC(=O)c3cc4cc(OC(F)(F)F)ccc4[nH]3)cc1)CC2`, the inhibition was found to be 3.34%.

For `c1ccc(Oc2ccc(Nc3ccnc(Nc4cccc(CNCCCN5CCOCC5)c4)n3)cc2)cc1`, the inhibition was -3.58%.

Regarding `COc1ccc(CCCc2nc(N)nc(N)c2-c2ccc(Cl)cc2)cc1`, the inhibition amounted to 6.21%.

Consider `COc1ccc(S(=O)(=O)N(CCCN2CCN(C)CC2)Cc2csc(-c3ccc(CNCc4ccccc4)cc3)n2)cc1`, for which the inhibition is -1.13%.

In the case of `CCCc1cc(NCC)nc(Nc2ccc(F)cc2)n1`, the inhibition was 15.6%.

Take `CN1CCC(Oc2ccc(NC(=O)c3ccc4c(=O)n(Cc5ccccc5)cnc4c3)cc2Cl)CC1`: the inhibition is 32.8%.

As to `CCOc1ccc2nc3cc(NC(=O)c4ccco4)ccc3c(N)c2c1`, the inhibition amounted to 3.66%.

For the compound `COc1ccc2c(ccc3c2ncc2c(=O)n(-c4ccccc4)[nH]c23)c1`, the inhibition is -1.88%.

On to `Cc1cccc2c(/C=C/C(=O)NC3CCC(CCN4CCc5ccc(C#N)cc5CC4)CC3)c[nH]c12` (stereo not given), for which the inhibition worked out at 10.1%.

In the case of `CSc1ccc2ccccc2c1CNCCCCCCNCc1c(SC)ccc2ccccc12`, the inhibition was determined as 1.24%.

As to `Cc1cc(=NN=Cc2cccc(F)c2)c2cccc(C)c2[nH]1`, the inhibition was determined as 2.24%.

Turning to `O=C(Nc1ccc(OC2CCN(Cc3ccco3)CC2)c(Cl)c1)c1ccc2ncccc2c1`, the inhibition worked out at 4.38%.

Regarding `Cc1ccc(NC(=O)C(C)Sc2nnc(-c3ccccc3Br)[nH]2)cc1` (stereo not given), the inhibition was -1.5%.

For the compound `Cc1cc(N[C@@H](Cc2ccccc2)C(=O)Nc2ccccc2)nc(NCCc2cccnc2)n1`, the inhibition is 10.6%.

The values above are taken from ChEMBL document CHEMBL3433997, “St. Jude Leishmania screening dataset” (2016).
